Calls of active or inactive are those of the source.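 How the source made its calls, unless noted: active means mean inhibition above 46.68%, the untreated control wells mean plus 3 SD; inactive means the rest.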
Target: Nuclear receptor coactivator 1 (Homo sapiens) (UniProt Q15788)
Test: SRC1 coactivator transcriptional activity inhibitors, confirmation, cell-based, luminescence, quadruplicate (AID 588820);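 further: 0% = DMSO wells and 100% = gossypol 36 µM treated wells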
Conditions: HEK293 GAL4-SRC1 luciferase reporter, at 3.6 µM, hits give high values

Nuclear receptor coactivator 1 (Homo sapiens), sequence (Q15788 whole entry, looked up): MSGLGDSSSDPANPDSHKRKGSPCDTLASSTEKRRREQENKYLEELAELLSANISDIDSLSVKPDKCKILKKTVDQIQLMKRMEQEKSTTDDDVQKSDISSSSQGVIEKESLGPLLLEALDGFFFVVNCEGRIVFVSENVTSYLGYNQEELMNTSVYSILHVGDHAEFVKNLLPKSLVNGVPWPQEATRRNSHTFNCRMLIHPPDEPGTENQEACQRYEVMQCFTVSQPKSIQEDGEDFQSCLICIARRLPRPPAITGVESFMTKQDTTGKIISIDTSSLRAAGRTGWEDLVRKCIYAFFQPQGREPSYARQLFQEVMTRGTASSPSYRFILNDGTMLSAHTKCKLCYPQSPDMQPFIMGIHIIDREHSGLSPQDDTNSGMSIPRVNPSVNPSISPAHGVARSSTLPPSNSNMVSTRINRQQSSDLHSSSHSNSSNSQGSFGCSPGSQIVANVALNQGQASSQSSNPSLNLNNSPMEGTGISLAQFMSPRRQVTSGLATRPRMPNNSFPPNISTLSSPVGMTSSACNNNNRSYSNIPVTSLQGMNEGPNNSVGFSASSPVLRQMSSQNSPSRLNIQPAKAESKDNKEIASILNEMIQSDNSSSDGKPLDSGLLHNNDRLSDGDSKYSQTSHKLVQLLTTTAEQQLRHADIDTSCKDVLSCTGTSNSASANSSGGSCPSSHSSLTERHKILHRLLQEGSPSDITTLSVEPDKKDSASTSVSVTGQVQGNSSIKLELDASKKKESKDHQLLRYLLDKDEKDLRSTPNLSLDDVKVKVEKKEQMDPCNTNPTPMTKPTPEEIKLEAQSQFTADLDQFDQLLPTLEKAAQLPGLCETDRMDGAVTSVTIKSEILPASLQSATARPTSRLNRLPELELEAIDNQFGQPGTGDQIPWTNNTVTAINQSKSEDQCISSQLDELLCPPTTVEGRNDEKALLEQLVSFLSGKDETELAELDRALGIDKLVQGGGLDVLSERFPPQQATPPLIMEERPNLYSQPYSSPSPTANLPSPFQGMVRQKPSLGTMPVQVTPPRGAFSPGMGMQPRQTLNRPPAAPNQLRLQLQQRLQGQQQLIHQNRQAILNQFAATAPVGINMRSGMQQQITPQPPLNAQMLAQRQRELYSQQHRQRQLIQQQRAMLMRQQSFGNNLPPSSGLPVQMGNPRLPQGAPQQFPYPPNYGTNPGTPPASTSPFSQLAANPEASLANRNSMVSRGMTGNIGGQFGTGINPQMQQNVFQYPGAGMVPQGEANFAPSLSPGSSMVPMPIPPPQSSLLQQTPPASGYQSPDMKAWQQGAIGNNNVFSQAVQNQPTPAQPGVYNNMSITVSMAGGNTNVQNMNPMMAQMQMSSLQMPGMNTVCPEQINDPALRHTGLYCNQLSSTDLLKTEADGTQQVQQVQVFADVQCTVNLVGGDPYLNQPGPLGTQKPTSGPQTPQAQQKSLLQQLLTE

| SMILES | inhibition |
| --- | --- |
| CCN1CCN(S(=O)(=O)c2cc(OCC(=O)NC3CCCCC3)c(C)cc2Cl)CC1 | -7.06% (inactive) |
| CCOC(=O)C1=C(COC(=O)Cc2ccc(Br)cc2)NC(=O)NC1C (stereo not drawn) | -7.28% (inactive) |
| CC(O)(c1ccccc1)c1nc(-c2cccc(C#N)c2)cs1 (stereo not drawn) | -22.4% (inactive) |
| CCCCC(=O)Nc1cccn2ncnc12 | 24.7% (inactive) |
| COC(=O)c1cc(=O)n(Cc2ccco2)c(=Nc2ccc(F)c(Cl)c2)s1 | -12.1% (inactive) |
| Cn1ncc(Cl)c1C(=O)NCc1cc(C(C)(C)C)n[nH]1 | -8.52% (inactive) |
| CC(Oc1ccccc1F)C(=O)NNC(=O)CC(C)c1ccccc1 (stereo not drawn) | 12.4% (inactive) |
| CCN(C(=O)C(C)OC(=O)CCCNC(=O)c1ccc(Cl)cc1)c1ccccc1 (stereo not drawn) | -2.16% (inactive) |
| CCOc1ccc(NC(=S)N2CCC(NC(=O)c3ccco3)CC2)cc1 | -7.01% (inactive) |
| Cc1ccc2nc(NC(=O)CCCC(=O)O)sc2c1 | 45.4% (inactive) |
| CCOc1cc(C(=S)N2CCCCC2)ccc1OCC(=O)NCc1ccccc1 | -15.9% (inactive) |
| Cc1cc(NCc2cccnc2)no1 | -7.64% (inactive) |
| CCOC(=O)c1ccc(NC(=O)c2ccc(CN3CCc4ccccc4C3)cc2)cc1 | -48.8% (inactive) |
| Cc1[nH]nc2ncc(C(=O)c3cc(F)ccc3O)cc12 | 18.4% (inactive) |
| N#CC(C#N)=NNc1ccc2cn[nH]c2c1 | 14.6% (inactive) |
| CNc1snc(C)c1C(=O)OCC(=O)Nc1ccc(C)cc1F | 3.09% (inactive) |
| COCCn1c(SCC(=O)Nc2cccc(NC(C)=O)c2)nc2c([nH]c3ccccc32)c1=O | -31.7% (inactive) |
| COc1ccc(S(=O)(=O)N(C)c2ccc(C(=O)Nc3cccnc3)cc2)cc1OC | 14.3% (inactive) |
| Cc1cc(CSc2ccccc2)ccc1NC(=O)c1ccc(CN2CCOCC2)cc1 | -33.7% (inactive) |
| Cc1nc2ccccn2c1-c1ccnc(=S)[nH]1 | 31.1% (inactive) |

| SMILES | inhibition |
| --- | --- |
| Cc1noc(C)c1COC(=O)CCN1c2ccccc2Sc2ccccc21 | 0.23% (inactive) |
| Cc1ccc(S(=O)(=O)CC(CN2CCCCC2)N2CCCCC2)cc1 (stereo not drawn) | 4.8% (inactive) |
| COc1ccc(OC)c(/C=C2\NC(=O)NC2=O)c1 | 29.5% (inactive) |
| CCOc1ccc(CCNC(=O)COC(=O)c2cc(OC)c(OC)cc2[N+](=O)[O-])cc1OCC | -11.8% (inactive) |
| CN1CCc2c(OCc3ccc(F)cc3)cccc2C1=O | -8.74% (inactive) |
| CCCc1cc(-c2ccc(O)c(OCC)c2)c(C#N)c(N)n1 | -3.92% (inactive) |
| CCN(CC)S(=O)(=O)c1cc(NC(=O)C2CCN(c3ncnc4sc(C)c(C)c34)CC2)ccc1Cl | 3.49% (inactive) |
| Oc1c(C(Nc2nc3ccccc3s2)c2ccco2)ccc2cccnc12 (stereo not drawn) | 28.4% (inactive) |
| COc1cc(OC)c(NS(=O)(=O)c2ccc(Cl)c(C(=O)OC(C)C(=O)N3CCCC3)c2)cc1Cl (stereo not drawn) | -10.2% (inactive) |
| COc1ccc2c(c1)c(C(C)=O)c(C)n2-c1ccccc1 | 13.5% (inactive) |
| O=C(COc1ccc(Cl)cc1Cl)NN1C(=O)C2C3C=CC(C3)C2C1=O (stereo not drawn) | -1.23% (inactive) |
| C(=N\Nc1nc2ccccc2[nH]1)/c1ccc2ncccc2c1 | -40.4% (inactive) |
| COC(=O)c1cccc(NC(=O)CN2C(=O)c3ccccc3C2=O)c1 | -23.7% (inactive) |
| c1cc2c(cn1)cnc1cscc12 | 40.9% (inactive) |
| CCN(CC(=O)Nc1ccccc1C(F)(F)F)C(=O)c1ccc2[nH]c3c(c2c1)CC(C)CC3 (stereo not drawn) | -11.7% (inactive) |
| CC1(C)CC(NCc2ccccc2)CCO1 (stereo not drawn) | -24.7% (inactive) |
| Cc1ccc(OCC(=O)Oc2c(C)cccc2C)cc1C | -3.92% (inactive) |
| Cn1c(=O)c2[nH]c(Nc3ccccc3)nc2n(C)c1=O | -22.1% (inactive) |
| CC(C)(C)OC(=O)N(CCc1ccccc1)Cc1ccc(OCc2cccc(NC(=O)C3CCCC3)c2)cc1 | -0.88% (inactive) |

System: not listed separately
Test: VP16 transactivation inhibitors, counter-screen for SRC1 inhibitor project, cell-based, luminescence, high throughput (AID 588824; in the data active means inhibition above about 25%)
Conditions: cell-based VP16 transactivation luciferase luminescence; at 3.6 µM; hits give high values

| SMILES | inhibition |
| --- | --- |
| CCN1CCN(S(=O)(=O)c2cc(OCC(=O)NC3CCCCC3)c(C)cc2Cl)CC1 | 31.1% (active) |
| CCOC(=O)C1=C(COC(=O)Cc2ccc(Br)cc2)NC(=O)NC1C (stereo not drawn) | -12.6% (inactive) |
| CC(O)(c1ccccc1)c1nc(-c2cccc(C#N)c2)cs1 (stereo not drawn) | -4.39% (inactive) |
| CCCCC(=O)Nc1cccn2ncnc12 | 14.8% (inactive) |
| COC(=O)c1cc(=O)n(Cc2ccco2)c(=Nc2ccc(F)c(Cl)c2)s1 | 18.7% (inactive) |
| Cn1ncc(Cl)c1C(=O)NCc1cc(C(C)(C)C)n[nH]1 | -4.25% (inactive) |
| CC(Oc1ccccc1F)C(=O)NNC(=O)CC(C)c1ccccc1 (stereo not drawn) | 2.31% (inactive) |
| CCN(C(=O)C(C)OC(=O)CCCNC(=O)c1ccc(Cl)cc1)c1ccccc1 (stereo not drawn) | -2.69% (inactive) |
| CCOc1ccc(NC(=S)N2CCC(NC(=O)c3ccco3)CC2)cc1 | -4.78% (inactive) |
| Cc1ccc2nc(NC(=O)CCCC(=O)O)sc2c1 | 37.5% (active) |
| CCOc1cc(C(=S)N2CCCCC2)ccc1OCC(=O)NCc1ccccc1 | -12.5% (inactive) |
| Cc1cc(NCc2cccnc2)no1 | 9.01% (inactive) |
| CCOC(=O)c1ccc(NC(=O)c2ccc(CN3CCc4ccccc4C3)cc2)cc1 | 30.4% (active) |
| Cc1[nH]nc2ncc(C(=O)c3cc(F)ccc3O)cc12 | 16.1% (inactive) |
| N#CC(C#N)=NNc1ccc2cn[nH]c2c1 | 31.6% (active) |
| CNc1snc(C)c1C(=O)OCC(=O)Nc1ccc(C)cc1F | -1.51% (inactive) |
| COCCn1c(SCC(=O)Nc2cccc(NC(C)=O)c2)nc2c([nH]c3ccccc32)c1=O | -16.2% (inactive) |
| COc1ccc(S(=O)(=O)N(C)c2ccc(C(=O)Nc3cccnc3)cc2)cc1OC | 17.4% (inactive) |
| Cc1cc(CSc2ccccc2)ccc1NC(=O)c1ccc(CN2CCOCC2)cc1 | 33.4% (active) |
| Cc1nc2ccccn2c1-c1ccnc(=S)[nH]1 | 11.1% (inactive) |

| SMILES | inhibition |
| --- | --- |
| Cc1noc(C)c1COC(=O)CCN1c2ccccc2Sc2ccccc21 | -13.4% (inactive) |
| Cc1ccc(S(=O)(=O)CC(CN2CCCCC2)N2CCCCC2)cc1 (stereo not drawn) | -1.35% (inactive) |
| COc1ccc(OC)c(/C=C2\NC(=O)NC2=O)c1 | 15.5% (inactive) |
| CCOc1ccc(CCNC(=O)COC(=O)c2cc(OC)c(OC)cc2[N+](=O)[O-])cc1OCC | -2.67% (inactive) |
| CN1CCc2c(OCc3ccc(F)cc3)cccc2C1=O | -7.17% (inactive) |
| CCCc1cc(-c2ccc(O)c(OCC)c2)c(C#N)c(N)n1 | -2.24% (inactive) |
| CCN(CC)S(=O)(=O)c1cc(NC(=O)C2CCN(c3ncnc4sc(C)c(C)c34)CC2)ccc1Cl | 34.4% (active) |
| Oc1c(C(Nc2nc3ccccc3s2)c2ccco2)ccc2cccnc12 (stereo not drawn) | 29.8% (active) |
| COc1cc(OC)c(NS(=O)(=O)c2ccc(Cl)c(C(=O)OC(C)C(=O)N3CCCC3)c2)cc1Cl (stereo not drawn) | 10.7% (inactive) |
| COc1ccc2c(c1)c(C(C)=O)c(C)n2-c1ccccc1 | 19.1% (inactive) |
| O=C(COc1ccc(Cl)cc1Cl)NN1C(=O)C2C3C=CC(C3)C2C1=O (stereo not drawn) | -10.4% (inactive) |
| C(=N\Nc1nc2ccccc2[nH]1)/c1ccc2ncccc2c1 | -63.6% (inactive) |
| COC(=O)c1cccc(NC(=O)CN2C(=O)c3ccccc3C2=O)c1 | -3.69% (inactive) |
| c1cc2c(cn1)cnc1cscc12 | 7.33% (inactive) |
| CCN(CC(=O)Nc1ccccc1C(F)(F)F)C(=O)c1ccc2[nH]c3c(c2c1)CC(C)CC3 (stereo not drawn) | -8.04% (inactive) |
| CC1(C)CC(NCc2ccccc2)CCO1 (stereo not drawn) | -4.92% (inactive) |
| Cc1ccc(OCC(=O)Oc2c(C)cccc2C)cc1C | -9.72% (inactive) |
| Cn1c(=O)c2[nH]c(Nc3ccccc3)nc2n(C)c1=O | 0.08% (inactive) |
| CC(C)(C)OC(=O)N(CCc1ccccc1)Cc1ccc(OCc2cccc(NC(=O)C3CCCC3)c2)cc1 | -7.49% (inactive) |

— PubChem BioAssay
